TRPML1 agonist = qHTS for Agonists of the Human Mucolipin Transient Receptor Potential 1 (TRPML1). Mucolipin-1 (Homo sapiens), Q9GZU1. activation, % (no concentration beside the values). AID 624414, 2012. hit rate 0.12% among 410,000. TRPML1-expressing cells, Ca2+ dye fluorescence, FDSS; in the data active means activation above about 50%; inconclusive means mostly about 30% to 49%; further: 0% is about no effect
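In this qHTS format, compounds were pin-transferred onto Ca8-dye-loaded TRPML1-DL cells induced with Tet overnight, and intracellular Ca2+ fluorescence was recorded kinetically for 110 s after a 10 s baseline. A subsequent 4uM final 54-4 (EC80) addition followed by a second 110 s read served as the antagonist phase.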
TRHR ag = qHTS for Small Molecule Agonists and Allosteric Enhancers of Human TRH Receptor: Primary Screen for Agonists; hit rate 0.18% among 360,000; TRHR cells, calcium flux fluo-8, FDSS agonist mode; activation, % at 2 µM; Thyrotropin-releasing hormone receptor (Homo sapiens), P34981; in the data active means activation above about 30%; further: 0% is about no effect
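Fluo-8-loaded TRHR cells; 10 s baseline, compound added, kinetic Ca2+ fluorescence read 1/s, agonist mode.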
HEK293 tox = qHTS of GLP-1 Receptor Inverse Agonists: Cytotox Screen; HEK293 cAMP-luciferase reporter cells, luminescence, 24 h; Potency, µM (doses to about 38.3 µM), for inactives: at the top dose activity change, negative = inhibition, hits mostly inhibitors; hit rate 0.13% among 410,000; AID 624418, 2012;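 further: loss of luciferase light is scored as toxicity; potency means the concentration at half of the fitted maximal effect; on the % scale 0 is the no-effect control and ±100 the full control effect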
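To flag toxic compounds, the library was rerun on cells for 24 hr at 37 deg C and 5% CO2. Viability-linked luminescence was captured 12 min after adding luciferase detection reagent.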
TRPML1 blocker = qHTS for Inhibitors of the Human Mucolipin Transient Receptor Potential 1 (TRPML1) | hit rate 0.02% among 390,000 | TRPML1-inducible cells, Ca2+ dye fluorescence, FDSS; stronger effect = lower value; inhibition of EC80 agonist-evoked calcium signal | Mucolipin-1 (Homo sapiens), Q9GZU1 | activity change, negative = inhibition, % (test concentration not listed); in the data active means activity change below about -50%; inconclusive means between about -30% and that limit;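 further: stimulus is agonist 54-4 at its EC80 concentration; on the % scale 0 is the no-effect control and ±100 the full control effect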
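Tet-induced TRPML1-DL cells loaded with Ca8 no-wash calcium dye were read kinetically on FDSS. Compound addition was followed by EC80 agonist 54-4 (4 uM final); inhibition was read over 110 s.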
TRHR enhancer = qHTS for Small Molecule Agonists and Allosteric Enhancers of Human TRH Receptor: Primary Screen for Enhancers | Thyrotropin-releasing hormone receptor (Homo sapiens), P34981 | TRHR cells, fluo-8 calcium fluorescence, EC20 TRH enhancement | enhancement, % at 2 µM | hit rate 0.66% among 360,000 | AID 493056, 2011; in the data active means enhancement above about 30%; further: 0% is about no effect
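Enhancer read-out: after compound pinning and an initial kinetic agonist-mode read, an EC20 of TRH (10 nM final) was injected and fluo-8 calcium signal (Ex 480/Em 530) followed at 1 s/cycle for 100 cycles in TRHR-expressing cells.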
PTHR1 ag = qHTS for PTHR1 Agonists: Primary Screen | HEK293 GP2 PTHR1 cells, GloSensor cAMP luminescence, 1 h | Parathyroid hormone/parathyroid hormone-related peptide receptor (Homo sapiens), Q03431 | hit rate 0.075% among 410,000 | AID 743266, 2014 | Potency, µM (highest dose often 115 µM), for the others: top-dose activation, actives largely listed as activators; further: potency means the concentration at half of the fitted maximal effect; nearly all actives have a fitted effect of over 55% in size
Target sequence (Q03431 whole entry, looked up): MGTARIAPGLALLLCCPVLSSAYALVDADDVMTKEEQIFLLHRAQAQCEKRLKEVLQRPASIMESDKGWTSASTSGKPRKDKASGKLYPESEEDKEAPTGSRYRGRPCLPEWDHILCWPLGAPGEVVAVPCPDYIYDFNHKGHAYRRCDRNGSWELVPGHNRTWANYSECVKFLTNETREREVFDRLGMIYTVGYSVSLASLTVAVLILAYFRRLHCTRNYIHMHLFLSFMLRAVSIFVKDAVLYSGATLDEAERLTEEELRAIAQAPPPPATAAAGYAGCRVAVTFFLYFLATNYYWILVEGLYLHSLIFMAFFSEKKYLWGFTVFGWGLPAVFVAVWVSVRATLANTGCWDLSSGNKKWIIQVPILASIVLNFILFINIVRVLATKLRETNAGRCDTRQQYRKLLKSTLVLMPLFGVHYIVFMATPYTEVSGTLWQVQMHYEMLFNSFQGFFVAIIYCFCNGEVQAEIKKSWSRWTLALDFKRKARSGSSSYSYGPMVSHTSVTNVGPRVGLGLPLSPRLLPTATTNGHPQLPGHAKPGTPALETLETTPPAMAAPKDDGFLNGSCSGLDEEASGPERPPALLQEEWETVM
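HEK-293-derived GP2 cells expressing PTHR1 and a GloSensor cAMP reporter, 3,000/well, plated overnight, given luciferin plus IBMX (each 0.5 mM as added) for 1 h at 37 °C, then compound for 1 h at 37 °C. Luminescence was read after 15 min at room temperature.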
* marks the source's active call; other numbers are inactive results; [ ] = another dose, or the depositor's remark. Only some compounds are listed: those with a hit (about 0.93% of all), similar ones and a draw of the others. Unless noted, the call rests on the fitted dose curve; in most records, active means well fitted curve in the direction sought with a large enough effect; inconclusive means small, poorly fitted or top-dose-only effect, or another doubt; inactive means no such curve, though single readings can be large; an effect the other way counts as inactive or inconclusive.

What do the screens show for `Cc1nn(C)c(C)c1N1C(=O)c2cccc3c(N)ccc(c23)C1=O`?
TRPML1 agonist: 94*; TRHR ag: 135*; HEK293 tox: inactive; TRPML1 blocker: -11; TRHR enhancer: 22; PTHR1 ag: inactive

How did COc1ccccc1-n1c(/C=C/c2ccccc2)nc2ccccc2c1=O do in these assays?
TRPML1 agonist: 3; TRHR ag: 1; HEK293 tox: 5%; TRPML1 blocker: 9; TRHR enhancer: 5; PTHR1 ag: inactive

Results for COc1ccc([N+](=O)[O-])c(S(=O)(=O)c2ccc(Cl)cc2)n1 ?
TRPML1 agonist: 2; TRHR ag: 2; HEK293 tox: 10µM*; TRPML1 blocker: 0; TRHR enhancer: -7; PTHR1 ag: -30%

What do the screens show for `COc1nnc(-c2ccc(N3CCCCC3)c(NC(=O)c3ccc(Cl)cc3)c2)c2ccccc12`?
TRPML1 agonist: 2; TRHR ag: -1; HEK293 tox: 4%; TRPML1 blocker: 2; TRHR enhancer: 39*; PTHR1 ag: inconclusive

How did Cc1cc2c(C(F)(F)F)cc(=O)oc2c2c1NCCC2 do in these assays?
TRPML1 agonist: inconclusive; TRHR ag: 91*; HEK293 tox: 257%; TRPML1 blocker: -2; TRHR enhancer: 21; PTHR1 ag: inactive

Results for COc1ccc(Cn2c(C(=O)O)c(CNCc3ccc(SC)cc3)c3ccc(OC)cc32)cc1 ?
TRPML1 agonist: 0; TRHR ag: 0; HEK293 tox: inconclusive; TRPML1 blocker: 24; TRHR enhancer: 22; PTHR1 ag: -12%

What do the screens show for `CC(C)(C)c1ccc(C(=O)Nc2ccc3nc(SCC(=O)N4CCCC4)sc3c2)cc1`?
TRPML1 agonist: 2; TRHR ag: 0; HEK293 tox: inconclusive; TRPML1 blocker: -4; TRHR enhancer: 10; PTHR1 ag: -13%

How did CCN1CCN(c2ccc(N)cc2)CC1 do in these assays?
TRPML1 agonist: 0; TRHR ag: -1; HEK293 tox: inconclusive; TRPML1 blocker: -5; TRHR enhancer: -5; PTHR1 ag: inactive

How did N=C(N)c1c(O)n(C2CCCCC2)c(=O)n(C2CCCCC2)c1=O do in these assays?
TRPML1 agonist: 3; TRHR ag: 0; HEK293 tox: 11µM*; TRPML1 blocker: 39; TRHR enhancer: 5; PTHR1 ag: -8%

Results for O=S(=O)(NC1CC(NS(=O)(=O)OCC(Cl)(Cl)Cl)C2CCCCC12)OCC(Cl)(Cl)Cl (centres undefined) ?
TRPML1 agonist: 0; TRHR ag: 0; HEK293 tox: -24%; TRPML1 blocker: -6; TRHR enhancer: 0; PTHR1 ag: -3%

How did CCOc1ccc(Nc2nc(N)c(C(=O)c3ccccc3Cl)s2)cc1 do in these assays?
TRPML1 agonist: 1; TRHR ag: 0; HEK293 tox: inconclusive; TRPML1 blocker: 26; TRHR enhancer: 9; PTHR1 ag: inactive

What do the screens show for `CC(C)NC(C)C(=O)c1ccc2ccccc2c1` (centres undefined)?
TRPML1 agonist: 0; TRHR ag: 1; HEK293 tox: -7%; TRPML1 blocker: 8; TRHR enhancer: 37*; PTHR1 ag: inactive

What do the screens show for `NNC(=O)c1ccc(OCC2CC(c3ccc(Cl)cc3)=NO2)cc1` (centres undefined)?
TRPML1 agonist: 0; TRHR ag: 0; HEK293 tox: 13µM*; TRPML1 blocker: 6; TRHR enhancer: 2; PTHR1 ag: -34%

Results for COC(=O)c1c(NC(=O)C2CC=CCC2C(=O)O)sc2c1CCCCC2 (centres undefined) ?
TRPML1 agonist: -1; TRHR ag: 0; HEK293 tox: 10%; TRPML1 blocker: -2; TRHR enhancer: 31*; PTHR1 ag: -58%

How did O=c1c(O)c(-c2ccc(O)c(O)c2)oc2cc(O)cc(O)c12 do in these assays?
TRPML1 agonist: 1; TRHR ag: 6; HEK293 tox: -6%; TRPML1 blocker: 6; TRHR enhancer: 63*; PTHR1 ag: -64%

What do the screens show for `Cc1cccc(/C=C(\c2nc3ccccc3[nH]2)S(=O)(=O)c2ccccc2)c1`?
TRPML1 agonist: 2; TRHR ag: 0; HEK293 tox: 8.9µM*; TRPML1 blocker: 16; TRHR enhancer: 8; PTHR1 ag: -35%

Results for N/N=C/C(=N\Nc1ccc(Cl)cc1)C(=O)c1ccncc1 ?
TRPML1 agonist: 2; TRHR ag: 0; HEK293 tox: inconclusive; TRPML1 blocker: 1; TRHR enhancer: 3; PTHR1 ag: inactive

What do the screens show for `CCOC(=O)[C@]12Cc3cc(OC)ccc3[C@H]1N(C1CCCCC1)C(=O)c1ccccc12`?
TRPML1 agonist: 0; HEK293 tox: 10µM*; PTHR1 ag: -6%

Results for COc1cc(/C=C/c2nc3ccccc3c(=O)n2-c2ccccc2O)ccc1O ?
TRPML1 agonist: 7; TRHR ag: 36*; HEK293 tox: 27%; TRPML1 blocker: -24; TRHR enhancer: 10; PTHR1 ag: inactive

Results for CC(=O)Nc1cccc(C(=O)/C=C/c2ccc(Br)cc2)c1 ?
TRPML1 agonist: 0; TRHR ag: 0; HEK293 tox: inconclusive; TRPML1 blocker: 6; TRHR enhancer: -1; PTHR1 ag: -24%

How did Cc1ccc([C@H]2C[C@@H](O)[C@H](n3cc(COC(=O)c4ccccc4)nn3)CN2CC2CCCCC2)cc1 do in these assays?
TRPML1 agonist: 0; HEK293 tox: 13%; TRPML1 blocker: 13; PTHR1 ag: -26%

What do the screens show for `Cn1c(=O)[nH]c(=O)c2c1nc([N+](=O)[O-])n2Cc1ccccc1`?
TRPML1 agonist: 3; TRHR ag: 0; HEK293 tox: 10µM*; TRPML1 blocker: 2; TRHR enhancer: 8; PTHR1 ag: -42%

What do the screens show for `CC(C)C[C@H](NC(=O)c1[nH]cnc1C(=O)Nc1ccccc1)C(=O)OC(C)(C)C`?
TRPML1 agonist: 2; TRHR ag: 0; HEK293 tox: inconclusive; TRPML1 blocker: -16; TRHR enhancer: -1; PTHR1 ag: -35%

How did CCCCNc1cc(C)nc(NCc2ccccc2)n1 do in these assays?
TRPML1 agonist: 21; TRHR ag: 15; HEK293 tox: 11µM*; TRPML1 blocker: 40; TRHR enhancer: -15; PTHR1 ag: -75%[57.5 µM]

How did CCOC(=O)c1ccc(N2C(=O)c3[nH]nc(-c4ccccc4)c3C2c2ccc(CC)cc2)cc1 (centres undefined) do in these assays?
TRPML1 agonist: 1; TRHR ag: 3; HEK293 tox: inconclusive; TRPML1 blocker: -2; TRHR enhancer: 2; PTHR1 ag: -18%
